KB-3-1 tox = qHTS assay for MDR1-selective chemotherapeutics: Primary screen using the parental adenocarcinoma cell KB-3-1; KB-3-1 viability, CellTiter-Glo ATP luminescence, 72 h; Potency, µM (doses to about 46.1 µM), hits mostly cytotoxic; 1.4% of 400,000 active; further: nearly all actives have a fitted effect of over 60% in size
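Viability of parental KB-3-1 cells, measured by CellTiter-Glo luminescence, followed a 72 h incubation at 37 °C with pinned compounds in phenol-red-free DMEM containing 10% FBS.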
RORgamma inh = qHTS for inhibitors of ROR gamma transcriptional activity; Potency, µM (doses to about 53.6 µM), usual class: inhibitors; AID 2551, 2010; 5.4% of 310,000 active; Nuclear receptor ROR-gamma (Mus musculus), P51450; Drosophila S2 Gal4-RORgamma UAS-luciferase reporter, 20 h; further: nearly all actives have a fitted effect of over 60% in size
Target sequence (P51450 whole entry, looked up, the tested form may be a part): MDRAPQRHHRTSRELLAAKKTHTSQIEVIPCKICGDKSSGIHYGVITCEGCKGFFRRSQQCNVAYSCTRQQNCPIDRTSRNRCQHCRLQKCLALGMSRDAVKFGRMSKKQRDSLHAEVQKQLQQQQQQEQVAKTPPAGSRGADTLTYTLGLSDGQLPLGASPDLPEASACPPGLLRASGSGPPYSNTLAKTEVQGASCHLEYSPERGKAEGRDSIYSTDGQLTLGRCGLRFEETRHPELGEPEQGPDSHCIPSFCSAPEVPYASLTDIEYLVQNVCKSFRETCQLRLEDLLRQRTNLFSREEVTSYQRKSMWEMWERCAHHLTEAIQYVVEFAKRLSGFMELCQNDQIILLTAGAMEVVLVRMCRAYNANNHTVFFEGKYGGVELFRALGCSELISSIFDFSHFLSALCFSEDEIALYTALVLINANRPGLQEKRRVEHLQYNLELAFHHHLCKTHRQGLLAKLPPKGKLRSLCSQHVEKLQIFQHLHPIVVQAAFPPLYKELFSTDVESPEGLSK
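Read-out: Photinus luciferase luminescence; inhibitors lower reporter signal. Insect Schneider cells with Gal4-ROR gamma fusion under metallothionein promoter, UAS reporter; 700 uM final copper sulfate induction, 20 hr, ambient temperature.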
SW480 rereplic = A quantitative high throughput screen for small molecules that induce DNA re-replication in SW480 colon adenocarcinoma cells; SW480 DNA re-replication, Hoechst DNA content imaging, 48 h; 1.8% of 340,000 active; Potency, µM (titrated, usually from 46.1 µM), most hits filed as activators; further: nearly all actives have a fitted effect of over 55% in size
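Image-based read-out: total Hoechst fluorescence of nuclei (405 nm excitation, 500-530 nm emission), with hits raising the fraction of high-intensity nuclei. SW480 colon cells incubated 48 hr with compounds at 37 C.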
KB-V1 MDR tox = qHTS assay for MDR1-selective chemotherapeutics: Primary screen using the drug-selected MDR subline cells KB-V1 | KB-V1 MDR cells viability, CellTiter-Glo, 72 h | Potency, µM (highest dose often 46.1 µM), usual class: cytotoxic | 3.4% of 400,000 active | AID 1347076, 2019; further: nearly all actives have a fitted effect of over 60% in size
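KB-V1 MDR subline cells in DMEM (phenol-red free, 10% FBS) exposed to compounds in qHTS concentration series for 72 h at 37 degrees C. Viability read by CellTiter-Glo luminescence; concentration-effect curves fitted after normalization and correction.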
MCF10A rerep = A quantitative high throughput screen for small molecules that induce DNA re-replication in MCF 10a normal breast cells; MCF 10A DNA re-replication, Hoechst nuclear intensity, 48 h; Potency, µM (doses to about 46.1 µM), usual class: activators; 2.9% of 350,000 active; AID 624296, 2012; further: nearly all actives have a fitted effect of over 50% in size
Gal4-VP16 FLuc = VP16 counterscreen qHTS for inhibitors of ROR gamma transcriptional activity; Drosophila S2 Gal4-VP16 UAS-luciferase, luminescence, 20 h; Potency, µM (doses to about 53.6 µM), actives largely listed as inhibitors; 3.5% of 310,000 active; AID 2546, 2010;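 further: Gal4-VP16 expression switched on by copper sulfate through the metallothionein promoter; nearly all actives have a fitted effect of over 50% in size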
Numbers stand for hits; 0 = inactive; ? = inconclusive; - = no result shown; [ ] = dose if it differs, or a comment. A selection: hits, their analogues and other compounds. The true share with any hit is near 10%. The call rests on the fitted dose curve; in most records, active means well fitted curve in the direction sought with a large enough effect; inconclusive means small, poorly fitted or top-dose-only effect, or another doubt; inactive means no such curve, though single readings can be large; an effect the other way counts as inactive or inconclusive.

SMILES	KB-3-1 tox	RORgamma inh	SW480 rereplic	KB-V1 MDR tox	MCF10A rerep	Gal4-VP16 FLuc
Cc1cc(C(=O)CN2C(=O)NC(CCS(C)(=O)=O)C2=O)c(C)n1C1CC1 (centres undefined)	0	-	0	0	0	-
Cc1nnc(SCCn2c(N3CC(C)CC(C)C3)nc3c2c(=O)n(C)c(=O)n3C)s1 (centres undefined)	0	0	0	21µM	0	?
O=C(Nc1nc2c(s1)CCCC2)c1ccc2ncsc2c1	0	1.8µM	0	0	?	?
COc1ccc(Cc2nnc(SCc3c(C)noc3C)n2C2CCCCC2)cc1OC	0	0	0	?	?	0
Cc1cc(C)c(S(C)(=O)=O)c(NN)n1	0	2µM	0	0	0	0
Cc1nn(CC(=O)Nc2ccc(Cl)cc2)c(=O)c2cc(-c3ccccc3)nn12	0	0	14.6µM	0	20.6µM	0
O=C(NC1CCC1)C1CCC(=O)N(Cc2ccc(Cl)cc2)C1 (centres undefined)	0	-	-	0	-	-
COc1ccc(S(=O)(=O)N2CCC(C(=O)NC3CC3)CC2)cc1	0	0	0	0	0	0
COc1ccc(-c2noc(Cn3c(=O)c4ccccc4n(CC(=O)Nc4cccc(OC)c4)c3=O)n2)cc1	0	-	-	0	-	-
CC(C)(C)C(=O)OCOP(=O)(OCOC(=O)C(C)(C)C)C(C)(Oc1ccc(O)cc1)P(=O)(OCOC(=O)C(C)(C)C)OCOC(=O)C(C)(C)C	-	0	-	-	-	0
COc1ccccc1OCC(=O)NNC(=O)Nc1ccc(Cl)cc1	18µM	0	18µM	10µM	23µM	0
Cn1c(CNC(=O)c2ccco2)nnc1SCC(=O)c1ccccc1	0	28.2µM	0	0	0	0
c1ccc(CNc2nc3ccccc3c3nc(-c4ccccc4)nn23)cc1	0	-	-	0	-	-
O=C(Cc1ccccc1)Nc1nc(=O)c2ccccc2s1	0	?	0	0	0	4.47µM
FC(F)Sc1ccc(-n2c(-c3ccc(Cl)cc3)c[n+]3c2CCC3)cc1	?	0	0	0	?	0
CCc1ccc2occ(CC(=O)NCc3ccccc3)c2c1	0	-	-	0	-	-
COc1cc(NC(=O)Cn2ccc3ccccc3c2=O)cc(OC)c1OC	0	-	-	0	-	-
S=c1[nH]ncn2c1cc1oc3ccccc3c12	0	2.5µM	0	0	0	0
CCc1ccc(-c2cc(C)no2)cc1S(=O)(=O)N1CCCN(Cc2ccc(F)cc2)C1	?	0	?	?	?	0
Cc1nn(-c2ccc(F)cc2)c(Cl)c1/C=N/NC(=O)c1cccs1	0	?	0	?	?	0
CC(C)N(C)C	-	0	-	-	-	0
CC1=C(C(=O)OCc2ccccc2)C(c2ccc3c(c2)OCO3)NC(=O)N1CCCC(=O)O (centres undefined)	0	-	0	0	0	-
Cc1ccc(S(=O)(=O)Nc2ccc3c4c(cccc24)CC3)c(C)c1	?	-	?	21µM	?	-
CCc1ccc(NC(=O)CN(c2ccccc2)S(=O)(=O)N(C)C)cc1	0	0	0	0	0	0[10 µM]
O=S1(=O)C[C@@H](N2CCC(Cc3ccccc3)CC2)[C@H](COCc2ccccc2)N1	0	-	-	0	-	-
SMILES	KB-3-1 tox	RORgamma inh	SW480 rereplic	KB-V1 MDR tox	MCF10A rerep	Gal4-VP16 FLuc
Cc1cc(C)nc(SCc2c(F)cccc2Cl)n1	0	0	0	0	0	0
Cc1ccc(C)c2[nH]c(=O)c(CCNC(=O)c3cc4ccccc4o3)cc12	0	0	0	0	0	12.6µM
Cc1ccc(N2CCN(/N=C/c3ccncc3)CC2)cc1	0	0	0	0	0	14.1µM
COC(=O)[C@@]1(Cc2ccc(OC)cc2)[C@H]2c3cc(C(=O)N4CCCC4)n(Cc4cc(F)c(F)c(F)c4)c3C[C@H]2CN1C(=O)c1ccccc1	-	0	-	-	-	0
CCS(=O)(=O)N1CCC(c2nc(-c3ccc(C(F)(F)F)cc3)no2)CC1	6.5µM	?	0	0	0	?
CC(=O)Nc1ccc(C2NC(=S)N(c3ccccc3C(F)(F)F)C(C)=C2C(=O)N2CCOCC2)cc1 (centres undefined)	0	0	?	?	0	0
Cc1ccc(SCCNC(=S)Nc2ccccc2)cc1	0	0.794µM	0	0	0	1µM
COc1cc(/C=N/Nc2ncc(C(F)(F)F)cc2Cl)cc(OC)c1O	?	11µM	0	21µM	0	20µM
CCC(C)NC(=O)CSc1n[nH]c(=O)n1CCc1ccccc1 (centres undefined)	0	0	0	0	0	0
COC(=O)c1cccc(NC(=S)Nc2ccc(Cl)c(Cl)c2)c1	0	0	0	0	?	0
COc1ccc(NC(=O)CN2CCN(Cc3ccccc3)S2(=O)=O)c(OC)c1	0	-	-	0	-	-
Cc1ccccc1Cn1c(SCc2ccc(C(=O)NCCc3ccccc3)cc2)nc2ccncc21	0	-	-	0	-	-
C[C@H](NC(=O)c1nc[nH]c1C(=O)NCC(=O)OCc1ccccc1)C(=O)OC(C)(C)C	0	0	0	0	0	?
COc1ccc(CCNC(=O)c2cnc3ccc(C)cn3c2=O)cc1	0	-	-	0	-	-
Cc1ccc(CNC(=O)c2ccc([N+](=O)[O-])o2)cc1	?	0	?	?	?	?
CC[C@H](C)[C@H](NC(=O)[C@H](C)NC(=O)[C@H](Cc1cnc[nH]1)NC(=O)[C@@H]1CCCN1C(=O)CNC(=O)[C@H](CC(C)C)NC(=O)[C@H](CC(C)C)NC(=O)[C@H](Cc1ccc(O)cc1)NC(=O)CNC(=O)[C@H](C)NC(=O)[C@H](CO)NC(=O)[C@H](CC(N)=O)NC(=O)[C@H](CC(C)C)NC(=O)[C@@H](NC(=O)[C@H](Cc1c[nH]c2ccccc12)NC(=O)CN)[C@@H](C)O)C(=O)O	-	0	-	-	-	0
O=c1c2cc(Cl)ccc2[nH]c(=S)n1Cc1ccco1	0	2.24µM	?	0	0	5.62µM
Cc1ccc(Cl)cc1NC(=S)NCc1cccn1C	0	7.08µM	0	?	0	7.94µM
O=C(N/N=C/c1ccc(-c2cccc(C(F)(F)F)c2)o1)c1cccc(F)c1	?	2µM	?	0	?	1.26µM
Nc1ccc(C(=O)Nc2nc3ccccc3s2)cc1	0	?	0	0	?	?
CCOc1ccccc1NC(=O)N1c2ccccc2Sc2ccccc21	0	-	-	0	-	-
Cc1ccc(N2C(=O)c3ccccc3C2Nc2ccccc2F)nc1 (centres undefined)	0	0	0	0	0	0
O=C(Nc1cccnc1)c1ccc(COc2ccccc2Cl)o1	?	0	0	?	0	0
COc1c(C)cc(C(O)c2ncc(-c3ccccc3F)[nH]2)cc1C (centres undefined)	0	-	-	?	-	-
CCCCC/C=C\C/C=C\C/C=C\CCCCCCC(=O)NCCCC(=O)O	-	0	-	-	-	0
O=C(Cn1cc(S(=O)(=O)N2CCN(c3ccccc3F)CC2)c2ccccc2c1=O)NCCCN1CCCCCC1	0	0	20.6µM	0	?	0
Cc1ccc(C(=O)N2CCN(c3ccc(NC(=O)COc4ccccc4C)cc3)CC2)cc1	18µM	0	0	?	0	0
O=C(Nc1ccc(N2CCCC2)c(Cl)c1)c1ccc([N+](=O)[O-])o1	?	?	0	?	2.9µM	0[10 µM]
O=C(c1ccc2c(=O)n(Cc3ccc(Cl)cc3)c(=S)[nH]c2c1)N1CCCC1	0	5µM	0	0	?	?
CCOc1ccccc1N1CCN(Cc2cccc(OC)c2O)CC1	0	0	0	?	0	0

Assay outcomes (PubChem)
